# Source: PubChem BioAssay (NCI)
# Compounds without any hit were thinned out: in the full panel of roughly 83,000, 20% have a hit.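 Compound tested at a single concentration for 48 hours in 96-well plates; a percent growth value below 10 was scored as active.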 Values without a mark were called inactive. Calls of active or inactive are those of the source.
# System: MDA-MB-468 breast
# Experiment: NCI-60 one-dose screen, 48 h (100 = growth as untreated, 0 = no growth, -100 = all killed)
# Conditions: 10 µM unless noted
row,SMILES,growth
1,CC[C@H](CO)Nc1nc(NCc2ccccc2)c2ncn(C(C)C)c2n1,85%
2,COC(=O)[C@@H]1CCCN1C(=O)[C@@H]1CCCN1C(=O)[C@H](Cc1ccccc1)NC(=S)Nc1cc(C(F)(F)F)cc(C(F)(F)F)c1,89%
3,NCCC(=O)c1ccc(Cl)cc1,113%
4,CCc1n(Cc2ccc3ccccc3c2)cc[n+]1Cc1ccc2ccccc2c1,-22.9% (active)
5,O=c1onc(-c2ccccc2)c2ccccc12,108%
6,CCOC(=O)c1sc(-c2ccc(OS(=O)(=O)c3ccc(Br)s3)c(C=O)c2)nc1C,18.1%
7,Cc1cc(=O)n(Nc2ccccc2)c(O)c1C#N,108%
8,CC1CCC(C(=O)O)N1 (stereo unspecified),106%
9,CCc1nnc(NC(=O)c2nnn(-c3ccccc3)c2-c2ccco2)s1,95.9%
10,COc1ccc(C(=O)c2cc(OC)c(OC)c(OC)c2)cc1OC(=O)CCl,63.4%
11,CSc1nc(Nc2ccc(S(=O)(=O)Nc3ccon3)cc2)c(C#N)c(-c2ccc(Cl)cc2)n1,93.1%
12,NC(N)=Nc1ccc(Oc2cccc(Nc3ccc(Cl)c(C(F)(F)F)c3)c2)cc1,4.84% (active)
13,O=c1oc2c(cc1-c1ccccc1)c[n+]([O-])c1ccccc21,104%
14,CC(=O)C1CCC(C)=CC1=O (stereo unspecified),116%
15,Cc1ncc(C(=O)Nc2ccc(CN3CCN(C)CC3)c(C(F)(F)F)c2)cc1C#Cc1ccc(N)nc1,10.9%
16,Oc1c(CN2CCC(N3CCOCC3)CC2)cc(Cc2cc(CN3CCC(N4CCOCC4)CC3)c(O)c3ncccc23)c2cccnc12,9.12% (active)
17,CC1CCCCN1CCCNC(=O)c1ccc2c(c1)sc1nc(-c3ccc(F)cc3)cn12 (stereo unspecified),96.3%
18,N#Cc1ccc(C(F)(F)F)nc1N1CCC(C(=O)Nc2ccc(Cl)cc2)CC1,69.2%
19,COc1cc(-c2nc(C(=O)NCC(=O)NO)nn2-c2ccc(Cl)cc2)cc(OC)c1OC,112%
20,Clc1ccc(C(SCc2ccccc2)SCc2ccccc2)cc1,77.7%
21,ClCCn1cnc2c(SCc3ccccc3)ncnc21,74.8%
22,CCCCCCOc1ccc(/C=N/NC(N)=S)cc1,66.9%
23,c1cc[c]([Bi]([c]2ccccc2)[c]2ccccc2)cc1,84.7%
24,O=C(c1cccc(C(=O)c2ccc3c4c(cccc24)C(=O)N(c2ccccc2)C3=O)c1)c1ccc2c3c(cccc13)C(=O)N(c1ccccc1)C2=O,91.3%
25,Cc1ccc(C)c(COc2cc(NC(=O)c3ccc4c(c3)OCO4)ccc2N(C)S(C)(=O)=O)c1,-29.6% (active)
26,COc1cccc(/C=C2\COc3ccc(O)cc3C2=O)c1,66.2%
